Holding throughout (details): concentration: 10 µM; 24 h
For test [1], the system named is HCC1569. As to the kind of experiment: cell number relative to DMSO (% of DMSO); higher = more cells (less growth inhibition / toxicity). The procedure, abridged:
(§1)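 Six fields per well were imaged at ×10 after the cells were fixed in 3.7% formaldehyde and stained with a rabbit anti-H1.0 antibody, an AlexaFluor 647 secondary and DAPI. The HCC1569 and TDF cells had been plated at 800 per well in 384-well plates (RPMI, 10% FBS) and treated in triplicate with compounds at 10 µM for 24 h at 37 °C. The values are the median of replicates of H1.0 nuclear intensity or cell number, as percent of the plate control. Smoothing for positional effects was applied to HCC1569 data.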

Test [2] concerns TDF. The description is as above. The procedure, abridged:
as §1

In test [3] the test system is TDF. As to the kind of experiment: H1.0 immunofluorescence intensity relative to DMSO (% of DMSO); higher = stronger H1.0 induction, active = 120 or more. In short, it runs like this:
as §1

The subject of test [4] is HCC1569. As to the kind of experiment: H1.0 immunofluorescence intensity relative to DMSO (% of DMSO); higher = stronger H1.0 induction, active = 140 or more. The procedure, abridged: as §1

Several values for one entry are separate records, joined by “and”; a condition that tells them apart may be missing. Equal entries are not always repeated. ± gives the standard deviation of the averaged measurements.
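For H1.0 immunofluorescence intensity relative to DMSO in this document: TDF is a line of transformed human dermal fibroblasts of mesenchymal origin.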
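For cell number relative to DMSO in this document: TDF denotes transformed human dermal fibroblasts of mesenchymal origin.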

Consider `CCCCC(C)(O)CC=CC1C(O)CC(=O)C1CCCCCCC(=O)O` (configuration not stated) [Misoprostol, free acid], for which the cell number with HCC1569 [1] worked out at 100; in the test on TDF [2], 85.8. Further, the figures for the H1.0 immunofluorescence intensity in the test with TDF [3] and in the test on HCC1569 [4] were 95.6 (inactive) and 98.8 (inactive), respectively.

For `N#CC(=Cc1ccc(O)c(O)c1)C(=O)NCc1ccccc1` [Tyrphostin AG 490], the figures for the cell number in the test on HCC1569 [1] and in the test on TDF [2] were 94.5 and 107, respectively. Moreover, the H1.0 immunofluorescence intensity in the test with TDF [3] is 88.7 (inactive); with HCC1569 [4], 99.7 (inactive).

Turning to `COc1ccc(COc2ccc(Cc3cnc(N)nc3N)cc2OC)cc1` [cFMS Receptor Tyrosine Kinase Inhibitor], the cell number in the test on HCC1569 [1] is 100; in the test with TDF [2], 93.7. The H1.0 immunofluorescence intensity was 98.1 (inactive) in the test with TDF [3] and 130 (inactive) in the test with HCC1569 [4].

`CCOC(=O)[C@H](Cc1ccc([N+](=O)[O-])cc1)NC(=O)c1ccccc1` [ethyl (2S)-2-(benzoylamino)-3-(4-nitrophenyl)propanoate]: the cell number in the test with HCC1569 [1] was 101; with TDF [2] it was 98.3. For the same compound, the H1.0 immunofluorescence intensity is 93.8 (inactive) in the test on TDF [3] and 95 (inactive) in the test with HCC1569 [4].

With `CN(C)C(=O)Nc1cccc(-c2ccc(N(C)C)cc2)c1` [3-(4'-(dimethylamino)-[1,1'-biphenyl]-3-yl)-1,1-dimethylurea], the cell number with HCC1569 [1] and in the test on TDF [2] was 101 throughout. Also, the H1.0 immunofluorescence intensity in the test on TDF [3] is 97.6 (inactive); in the test on HCC1569 [4], 87.2 (inactive).

`COc1cc2c(cc1OC)C1C(C)c3ccc(OC)c(OC)c3CN1CC2` (configuration not stated) [Corydaline]: the cell number was 96.9 in the test with HCC1569 [1] and 106 in the test on TDF [2]. Also, the H1.0 immunofluorescence intensity in the test with TDF [3] was 94.4 (inactive); in the test on HCC1569 [4] it was 84.2 (inactive).

Take `O=C1CN2Cc3c(ccc(Cl)c3Cl)NC2=N1` [Anagrelide]: the cell number with HCC1569 [1] stood at 103; with TDF [2] it was 110. Further, the H1.0 immunofluorescence intensity was 92.9 (inactive) with TDF [3] and 98.7 (inactive) with HCC1569 [4].

In the case of `CN(CC=CC#CC(C)(C)C)Cc1cccc2ccccc12` [Terbinafine], the cell number came to 104 in the test on HCC1569 [1] and 110 in the test on TDF [2]. The H1.0 immunofluorescence intensity in the test on TDF [3] is 99.6 (inactive); in the test with HCC1569 [4], 104 (inactive).

On to `CCCCCC(O)C=CC=CCCCCCCCC(=O)O` (racemic), for which the figures for the cell number in the test on HCC1569 [1] and in the test with TDF [2] were 102 and 107, respectively. The H1.0 immunofluorescence intensity is 95.9 (inactive) in the test on TDF [3] and 101 (inactive) in the test with HCC1569 [4].

For `CC12CC3CC(C)(C1)CC(N)(C3)C2.Cl` [Memantine.HCl], the cell number with HCC1569 [1] was found to be 94.8; with TDF [2], 102. Further, the H1.0 immunofluorescence intensity in the test on TDF [3] is 90.8 (inactive); in the test on HCC1569 [4], 100 (inactive).

As for `CC(CS)C(=O)N1CCCC1C(=O)O` (configuration not stated) [Captopril], the cell number with HCC1569 [1] is 98.4 ± 2.9; in the test with TDF [2], 93.4 ± 4.1. Further, the H1.0 immunofluorescence intensity is 97.6 (inactive) in the test on TDF [3] and 96.7 (inactive) in the test with HCC1569 [4].

As to `Cc1[nH]c(C=C2C(=O)Nc3ccc(S(=O)(=O)Cc4c(Cl)cccc4Cl)cc32)c(C)c1C(=O)N1CCCC1CN1CCCC1` (configuration not stated), the figures for the cell number in the test on HCC1569 [1] and with TDF [2] were 75.3 and 22.8, respectively. The H1.0 immunofluorescence intensity with TDF [3] is 133 (active); in the test on HCC1569 [4], 204 (active).

As for `CC1=C(C)C(=O)C(CCCCC#CCCCC#CCO)=C(C)C1=O`, the figures for the cell number in the test with HCC1569 [1] and in the test on TDF [2] were 99.09 ± 0.2 and 85 ± 1.8, respectively. The H1.0 immunofluorescence intensity with TDF [3] was 104 (inactive); in the test with HCC1569 [4] it was 103 (inactive).

For `CCCC(C(=O)OCCN(CC)CC)(c1ccccc1)c1ccccc1.Cl` [SKF-525A hydrochloride], the values for the cell number in the test on HCC1569 [1] and with TDF [2] were 94 and 100, respectively. The H1.0 immunofluorescence intensity is 88.8 (inactive) with TDF [3] and 102 (inactive) with HCC1569 [4].

On to `CSc1ccc2c(c1)N(CCC1CCCCN1C)c1ccccc1S2` (configuration not stated) [Thioridazine], for which the cell number in the test on HCC1569 [1] and in the test with TDF [2] was 102 throughout. Besides, the H1.0 immunofluorescence intensity in the test on TDF [3] is 105 (inactive); in the test with HCC1569 [4], 133 (inactive).

Consider `CC(C)CN(C)c1nc(N)c(C(=O)N=C(N)N)nc1Cl` [5-(N-Methyl-N-isobutyl)amiloride], for which the cell number came to 100 with HCC1569 [1] and 92.3 in the test with TDF [2]. Further, the values for the H1.0 immunofluorescence intensity with TDF [3] and with HCC1569 [4] were 106 (inactive) and 101 (inactive), respectively.

For the compound `CCCCCC=CCC=CCCCCCCCC(=O)O` [9(E),12(E)-Octadecadienoic acid], the cell number came out at 96.5 in the test on HCC1569 [1] and 107 in the test with TDF [2]. In addition, the H1.0 immunofluorescence intensity with TDF [3] was 100 (inactive); in the test with HCC1569 [4], 108 (inactive).

Regarding `O=C1c2c(O)cc(O)cc2OC(c2ccc(O)c(O)c2)C1O` (single isomer, unassigned; (+)) [(+)-Taxifolin], the results for the cell number with HCC1569 [1] and in the test on TDF [2] were 99.5 and 83.9, respectively. Further, the H1.0 immunofluorescence intensity with TDF [3] is 105 (inactive); in the test with HCC1569 [4], 102 (inactive).

As for `O=C(O)CCCCCCCC(=O)O` [Azelaic acid], the results for the cell number in the test with HCC1569 [1] and in the test with TDF [2] were 102 and 101, respectively. The H1.0 immunofluorescence intensity with TDF [3] was 98.2 (inactive); in the test on HCC1569 [4], 89.8 (inactive).

On to `CCCCCCCCCCCCCC=CC(O)C(N)CO` (configuration not stated) [Sphingosine], for which the cell number was 103 ± 4.4 with HCC1569 [1] and 101 ± 6.5 in the test with TDF [2]. Also, the H1.0 immunofluorescence intensity in the test on TDF [3] was 96.9 (inactive); in the test on HCC1569 [4] it was 98.4 (inactive).

As to `CCOC(=O)C1OC1C(=O)NC(CC(C)C)C(=O)NCCC(C)C` (configuration not stated), the cell number with HCC1569 [1] was 100; in the test with TDF [2], 93.4. For the same compound, the H1.0 immunofluorescence intensity was 101 (inactive) in the test on TDF [3] and 97.9 (inactive) with HCC1569 [4].

Take `Cc1ccc(NC(=O)c2cccc(N(C)C)c2)cc1NC(=O)c1ccc(O)cc1`: the cell number with HCC1569 [1] is 92.1 and 95.3; in the test on TDF [2], 100 and 94.1. Besides, the H1.0 immunofluorescence intensity is 96.7 (inactive) and 105 (inactive) in the test with TDF [3]; 110 (inactive) and 119 (inactive) in the test on HCC1569 [4].

With `CSCC[C@@H](C=O)NC(=O)[C@H](CC(C)C)NC(=O)[C@H](CC(C)C)NC(C)=O`, the cell number was 99.2 in the test on HCC1569 [1] and 95.5 in the test on TDF [2]. Besides, the values for the H1.0 immunofluorescence intensity in the test with TDF [3] and with HCC1569 [4] were 96.4 (inactive) and 92.2 (inactive), respectively.
